Screen size: about 410,000 compounds; about 2,000 (0.49%) were called active. Entries that show only a call come without a potency. Not shown: some 8% with an inconclusive outcome. Calls follow the shape of the full dose curve; tested in HEK293 reporter line. The full list was thinned out, with actives kept by preference.
Potency is read from the fitted curve at half-maximal effect.

The nature of this experiment: qHTS Assay for Foot and Mouth Disease Virus Antivirals: Primary Screen against the MLPCN compound library. Also: nearly all actives have a fitted effect of over 55% in size. As to conditions: FMDV antiviral cell-based qHTS; series mostly up to 57.9 µM.
`CCOc1cc(/C=N/Nc2cc(C)nc(-n3nc(C)cc3C)n2)ccc1O`: the Potency result is “inactive”.

`Cc1ccc(-c2ccc(=O)n(Cc3cc(C)ccc3C)n2)cc1`: the Potency result is “inactive”.

As for `CCC1Sc2ccc(S(=O)(=O)CCC(=O)NCc3ccco3)cc2NC1=O` (centres undefined), the Potency result is “inactive”.

On to `O=C(CCS(=O)(=O)c1ccccc1)Nc1ccccc1-c1nc2ccccc2s1`, for which the Potency entry was “inactive”.

For `CCOC1=C2CN(S(=O)(=O)c3ccc(C)cc3)[C@H](c3ccccc3)C[C@@H]2N(S(=O)(=O)c2ccc(C)cc2)[C@H](c2ccccc2)C1`, the Potency result is “inactive”.

Consider `O=C(Nc1ccc2nc(SCCOc3ccccc3)sc2c1)c1cccs1`, for which the Potency result is “inactive”.

In the case of `COc1ccccc1CNC(=O)c1ccc(CS(=O)(=O)c2ccccc2C)o1`, the Potency result was “inactive”.

With `Brc1ccc(OCc2ccccc2)c(CNCc2ccncc2)c1`, the Potency was 20 µM (active).

With `COc1ccc(-c2ccc3c(c2)CN(C(=O)C(C)(C)C)Cc2cnnn2-3)cc1`, the Potency result was “inactive”.

For the molecule `CC(=O)c1ccc(-c2cc([C@H]3[C@H]4C=CC[C@@H](C)[C@@H]4C(=O)N3Cc3ccccc3)ccc2F)cc1`, the Potency result is “inactive”.

For `N#C/C(=C/c1ccc(N2CCOCC2)o1)c1nc2ccccc2[nH]1`, the Potency was 8.91 µM (active).

For the molecule `COc1ccc([N+](=O)[O-])cc1NC(=O)C(C)OC(=O)C1CCCC1` (centres undefined), the Potency entry was “inactive”.

Consider `O=S(=O)(Nc1ccccc1Cl)c1ccc2[nH]c(=S)oc2c1`, for which the Potency entry was “inactive”.

Take `Cc1cc(C)n2nc(SCc3ccc(F)cc3Cl)nc2n1`: the Potency result was “inactive”.

As to `COc1ccc(CNC(=O)C[C@H]2C[C@H](C(=O)N(C(C)C)C(C)C)[C@@]3(C)c4[nH]c5ccc(Cl)cc5c4CCN3C2=O)cc1OC`, the Potency entry was “inactive”.

For `COc1ccc(C=NNc2nc3ccccc3s2)cc1`, the Potency was 15.8 µM (active).

`CCOc1cc(CNCc2ccncc2)cc(Br)c1OCc1ccccc1F`: the Potency entry is “inactive”.

Regarding `COc1ccccc1OCCNC(=O)c1cc(C2CC2)nc2c1cnn2C(C)C`, the Potency entry was “inactive”.

As to `CC(=O)c1cccc(NS(=O)(=O)c2ccc(N/C=C\C(=O)c3ccc(C)cc3)cc2)c1`, the Potency result was “inactive”.

As for `O=C1/C(=C/c2ccc(O)c([N+](=O)[O-])c2)SC(=S)N1Cc1ccccc1`, the Potency result was “inactive”.

In the case of `Cc1cc(O)ccc1Nc1nc(-c2cccs2)cs1`, the Potency is 20 µM (active).

In the case of `CCc1ccc(NC(=O)CSCc2nc(N)nc(Nc3ccccc3CC)n2)cc1`, the Potency result is “inactive”.

Take `C=CCn1c(SCC(=O)Nc2nc3ccccc3s2)nnc1-c1ccccc1O`: the Potency is 25.1 µM (active).

As for `CC(=O)c1cc(-c2ccccc2)n(CC(=O)Nc2ccc(C)c(C)c2)c1C`, the Potency result was “inactive”.

On to `Cc1cc2oc(C(=O)NC3CCS(=O)(=O)C3)cc(=O)c2cc1C` (centres undefined), for which the Potency result was “inactive”.

For `CCc1ccc(C(=O)C[n+]2cccc3cc(OC)ccc32)cc1`, the Potency was 8.91 µM (active).

With `COc1cc(NC(=O)Nc2cccc(Cl)c2)c(C(=O)O)cc1OC`, the Potency result is “inactive”.

`Cc1cccc(C)c1-n1nnnc1C(c1ccnc2ccccc12)N(CCN(C)C)Cc1ccccc1` (centres undefined): the Potency result was “inactive”.

In the case of `Cc1ccsc1C(=O)Nc1ccc2c(c1)OCCO2`, the Potency is 22.4 µM (active).

Consider `O=C(Cc1ccccc1)NCC(=O)OCc1ccccc1F`, for which the Potency entry was “inactive”.

In the case of `COc1cccc(/C=N/NC(N)=S)c1OCc1cccc(Cl)c1`, the Potency was 22.4 µM (active).

In the case of `COc1ccc(NC(=O)CN(C)C(=O)c2cccc(S(=O)(=O)N3CCN(c4ccccc4)CC3)c2)cc1`, the Potency entry is “inactive”.

For `COc1cccc(NC(=O)c2cc3ccccc3oc2=O)c1`, the Potency is 20 µM (active).

Take `Cc1nc(NC(=O)/C=C/c2ccc(C(C)(C)C)cc2)sc1C(=O)N(C)C`: the Potency result is “inactive”.

Consider `COc1ccc(CCNC(=S)N2CCC(C(=O)c3ccc(F)cc3)CC2)cc1OC`, for which the Potency result was “inactive”.

For the molecule `COc1ccc2nc(NC(=O)c3ccco3)sc2c1`, the Potency was 15.8 µM (active).

Take `Cc1ccccc1CN1C2=NCCN2c2ccccc21`: the Potency result is “inactive”.

As to `CCN(CCCNC(=O)CC(C(=O)N1CCc2ccccc21)n1ccnc1)c1cccc(C)c1` (centres undefined), the Potency result was “inactive”.

Consider `CN1/C(=C\C(=O)CSc2nnc(N)s2)C(C)(C)c2ccccc21`, for which the Potency entry was “inactive”.

For `[N-]=[N+]=CC(=O)C(Cc1ccccc1)N1C(=O)c2ccccc2C1=O` (centres undefined), the Potency entry is “inactive”.

As for `Nc1nonc1-n1nnc(C(=O)N/N=C/c2ccc(O)cc2)c1COc1ccc(F)cc1`, the Potency result is “inactive”.

For the molecule `Cc1nn2c(-c3cccc(NC(=O)CSc4nc5ccccc5o4)c3)nnc2c2ccccc12`, the Potency result is “inactive”.

For `CC1CN(S(=O)(=O)c2ccc(C(=O)Nc3ccccc3F)cc2)CC(C)O1` (centres undefined), the Potency result is “inactive”.

As to `COc1ccccc1[C@]1(C)ON(c2ccccc2C(F)(F)F)C1=O`, the Potency is 14.1 µM (active).

As to `CN(C)/C=C/C(=O)c1cccc(Oc2ncccn2)c1`, the Potency result is “inactive”.

With `Cc1ccc(C(=O)Nc2cc(-c3nc4cc(Cl)ccc4o3)ccc2C)c(C)c1`, the Potency result is “inactive”.

Take `CC(C)(C)C(=O)Nc1ccc(-c2nc3ccccc3s2)cc1`: the Potency entry was “inactive”.

On to `Cc1cc(-c2nc3cc(F)ccc3s2)ccc1N`, for which the Potency was 12.6 µM (active).

Turning to `Cc1nn2cc(-c3ccc(OC(C)C)cc3)nc2s1`, the Potency was 14.1 µM (active).

Consider `Cc1cc(C)cc(NC(=O)c2ccc3c(c2)nnn3C2CCCC2)c1`, for which the Potency result is “inactive”.

Turning to `CCN(Cc1cc(=O)oc2cc(C)ccc12)c1ccccc1`, the Potency entry was “inactive”.

Consider `O=P(c1ccccc1)(c1ccccc1)c1nc(-c2ccccc2)oc1NCc1ccccc1`, for which the Potency entry was “inactive”.

On to `COc1ccc(NC(=O)c2cc(-c3ccccn3)nc3ccccc23)cc1S(=O)(=O)N(C)C`, for which the Potency result was “inactive”.

In the case of `O=C(CCCCCN1C(=O)c2ccccc2C1=O)Nc1cccc(O)c1`, the Potency entry is “inactive”.

As for `COc1cc(C(=O)Nc2ccccc2C(=O)Nc2ccccn2)cc(OC)c1OC`, the Potency entry was “inactive”.

Consider `CCc1nnc(NC(=O)c2nc(S(=O)(=O)Cc3ccccc3)ncc2Cl)s1`, for which the Potency is 20 µM (active).

On to `COc1cccc(/C=N/NC(=O)CSc2nnc(C)n2-c2ccccc2)c1OC`, for which the Potency result is “inactive”.

`COc1ccc(C)cc1NC(=O)CN(C)S(=O)(=O)c1cc(C)ccc1OC`: the Potency result was “inactive”.

For the molecule `CCCS(=O)(=O)c1cscc1NC(=O)c1c(-c2c(F)cccc2Cl)noc1C`, the Potency result was “inactive”.

Consider `CS(=O)(=O)c1ccc(C(=O)Nc2cccc(-c3nc4ccccc4[nH]3)c2)cc1`, for which the Potency result was “inactive”.

As to `Fc1ccccc1-c1csc(=Nc2cccnc2)n1CCCn1ccnc1`, the Potency result is “inactive”.

For `CC(C)(C)n1ncc2c(=O)n(CC(=O)Nc3ccc(Cl)cc3)cnc21`, the Potency entry was “inactive”.

For the molecule `CSc1ccccc1NC(=O)CSCc1ccc(Br)cc1`, the Potency result was “inactive”.

For `CCc1cc(=O)[nH]c(SCc2nc(-c3ccc(C(F)(F)F)cc3)no2)n1`, the Potency entry was “inactive”.

With `COc1ccc(NC(=S)N2CCN(Cc3ccc(C)cc3)CC2)cc1`, the Potency result is “inactive”.

Take `O=C(CCCCCn1c(=O)[nH]c2ccccc2c1=O)N1CCN(Cc2ccc3c(c2)OCO3)CC1`: the Potency was 20 µM (active).

As to `COC1=CC(=O)c2ccccc2C1=O`, the Potency result was “inactive”.

`COc1ccccc1NC(=O)C1=C(C)NC(SCC(=O)c2ccccc2)=C(C#N)C1c1ccco1` (centres undefined): the Potency result is “inactive”.

Regarding `COc1ccc(/C=C2\CN(Cc3ccccc3)C/C(=C\c3ccc(OC)cc3)C2=O)cc1`, the Potency result is “inactive”.

As for `CCOC(=O)C1(Cc2ccccc2)CCN(Cc2cccn2-c2cccnc2)CC1`, the Potency entry was “inactive”.

Consider `Clc1cc(Br)ccc1OCCCNCc1ccccc1`, for which the Potency result is “inactive”.

For the molecule `COc1ccc(C2C3C=CCC(c4cccc(-c5ccc(C)cc5)c4)C3C(=O)N2Cc2ccccc2)cc1Cl` (centres undefined), the Potency is 12.6 µM (active).

Take `CN(C)S(=O)(=O)c1ccc(C(=O)N2CCC(c3nc4ccccc4o3)CC2)cc1`: the Potency result was “inactive”.

On to `O=C(Nc1ccc2ccccc2c1)c1ccccc1O`, for which the Potency was 14.1 µM (active).

In the case of `Fc1cccc(/C=N/Nc2ccc3ccccc3n2)c1`, the Potency was 12.6 µM (active).

`Cn1c(=O)c2c(nc(N3CCCCC3)n2CC(O)COc2ccccc2)n(C)c1=O` (centres undefined): the Potency entry was “inactive”.

As to `Cn1c(=O)n(C)c2cc(C(=O)Nc3ccc4c(c3)OCO4)ccc21`, the Potency entry is “inactive”.

On to `N#C/C(=C/c1ccc(N2CCCCC2)o1)C(=O)NCCc1c[nH]c2ccccc12`, for which the Potency entry is “inactive”.

For `O=C(c1cc(-c2ccc(Cl)cc2Cl)on1)N1CCCC1`, the Potency was 12.6 µM (active).

With `O=c1c2ccccc2sc2ccc(C#CC3(O)CCCCC3)cc12`, the Potency entry was “inactive”.

`c1ccc(C(=NNc2nc3ccccc3s2)c2ccccn2)cc1`: the Potency entry is “inactive”.

As to `C=CC[C@@H](CC(=O)OC(C)(C)C)C(=O)OC[C@@H]1CCCN1C(=O)[C@@H](CC=C)CC(=O)N[C@H](CO)Cc1ccccc1`, the Potency is 14.1 µM (active).

Turning to `CN(Cc1nc2ccccc2c(=O)[nH]1)C(=O)c1cccc(S(=O)(=O)N2CCCCCC2)c1`, the Potency entry is “inactive”.

For `CC(C)C(OC(=O)c1cccc(S(=O)(=O)NCC(F)(F)F)c1)C(=O)NC(N)=O` (centres undefined), the Potency result was “inactive”.

Regarding `O=C(Nc1ccccc1)/C(=C/c1ccccc1)c1ccccc1`, the Potency result is “inactive”.

Take `Cc1ccn2c(/C=N/OCc3cccc(F)c3)c(-c3ccc(Cl)cc3)nc2c1`: the Potency entry is “inactive”.

In the case of `COc1ccc(C(CC(=O)Nc2cc([N+](=O)[O-])ccc2OC)c2ccccc2)cc1` (centres undefined), the Potency entry was “inactive”.

Turning to `COc1ccc(-c2nsc3c(N4CCCCC4C)ncnc23)cc1` (centres undefined), the Potency result is “inactive”.

Take `O=S(=O)(c1ccc(Cl)cc1)N1CCc2ccccc21`: the Potency entry is “inactive”.

As for `CC(=O)OC1CC2C(C)(C)C(O)CC[C@@]2(C)C2CC[C@@]3(C)C(c4ccoc4)OC(=O)C4OC43[C@]12C` (some centres undefined), the Potency entry was “inactive”.

On to `CCOc1cc(-c2c(C#N)c(=O)[nH]c3c2c(C)nn3-c2ccc(F)cc2)ccc1O`, for which the Potency result is “inactive”.

As to `CC(C)C(=O)N1CCC(CN=Cc2c(O)n(C3CCCCC3)c(=O)n(C3CCCCC3)c2=O)CC1`, the Potency is 25.1 µM (active).

As for `CCCOc1ccc(C(=O)Nc2ccc3oc(-c4cccc(Cl)c4Cl)nc3c2)cc1`, the Potency entry is “inactive”.

In the case of `Cc1ccc2nc(/C(C#N)=C/c3ccc(-c4cccc(Cl)c4)o3)[nH]c2c1`, the Potency entry was “inactive”.

Consider `CCOC(=O)NC(=O)/C(C#N)=N/Nc1c(F)cccc1F`, for which the Potency entry is “inactive”.

As for `COc1cc(/C=C2\SC(=S)N(CC(=O)NC(C)(C)C)C2=O)cc(OC)c1OC`, the Potency result is “inactive”.

For `C=C(C(=O)c1ccccc1)C(c1ccccc1)C(C)C(=O)c1ccccc1` (centres undefined), the Potency result is “inactive”.

`O=C(C1COc2ccccc2O1)N1CCN(S(=O)(=O)c2ccccc2)CC1` (centres undefined): the Potency entry is “inactive”.

As to `CC(OC(=O)/C=C/c1ccco1)C(=O)NC1CCCCC1C` (centres undefined), the Potency result is “inactive”.

As to `Cc1ccc(C(=O)N2CCN(c3nc4ccccc4n3C)CC2)cc1`, the Potency entry was “inactive”.

`CN(C)Cc1n[nH]c(=O)c2ccccc12`: the Potency result was “inactive”.

`O=C(CSC1=NCCS1)N1CCN(c2ccccc2)CC1`: the Potency result was “inactive”.

As to `Cc1ccc(C(=O)Cn2c3c(sc2=N)CCCC3)cc1`, the Potency is 7.94 µM (active).

On to `COc1ccccc1CC1(C)C(=O)Nc2ccc(OC(F)(F)F)cc21` (centres undefined), for which the Potency entry is “inactive”.

For the origin of these results see PubChem BioAssay AID1347131 (National Center for Advancing Translational Sciences (NCATS), 2019).
